The values that follow come from PubChem BioAssay AID1903 (Southern Research Specialized Biocontainment Screening …, 2009).

The structures appear in SMILES notation. Hit rate of the full screen: of about 310,000 compounds, about 1,200 (0.39%) were called active. A selection follows. Measured potencies and affinities stand elsewhere. Unmarked numbers belong to inactive results. The rule behind the calls is not given here.

The test deals with Large T antigen (Simian virus 40) (UniProt P03070). Description: SV40 large T antigen inhibitors, biochemical (AID 1903). Conditions: SV40 large T antigen ATPase/helicase inhibition assay; at 20 µM; stronger effect = higher value.
Large T antigen (Simian virus 40), sequence (P03070 whole entry, looked up): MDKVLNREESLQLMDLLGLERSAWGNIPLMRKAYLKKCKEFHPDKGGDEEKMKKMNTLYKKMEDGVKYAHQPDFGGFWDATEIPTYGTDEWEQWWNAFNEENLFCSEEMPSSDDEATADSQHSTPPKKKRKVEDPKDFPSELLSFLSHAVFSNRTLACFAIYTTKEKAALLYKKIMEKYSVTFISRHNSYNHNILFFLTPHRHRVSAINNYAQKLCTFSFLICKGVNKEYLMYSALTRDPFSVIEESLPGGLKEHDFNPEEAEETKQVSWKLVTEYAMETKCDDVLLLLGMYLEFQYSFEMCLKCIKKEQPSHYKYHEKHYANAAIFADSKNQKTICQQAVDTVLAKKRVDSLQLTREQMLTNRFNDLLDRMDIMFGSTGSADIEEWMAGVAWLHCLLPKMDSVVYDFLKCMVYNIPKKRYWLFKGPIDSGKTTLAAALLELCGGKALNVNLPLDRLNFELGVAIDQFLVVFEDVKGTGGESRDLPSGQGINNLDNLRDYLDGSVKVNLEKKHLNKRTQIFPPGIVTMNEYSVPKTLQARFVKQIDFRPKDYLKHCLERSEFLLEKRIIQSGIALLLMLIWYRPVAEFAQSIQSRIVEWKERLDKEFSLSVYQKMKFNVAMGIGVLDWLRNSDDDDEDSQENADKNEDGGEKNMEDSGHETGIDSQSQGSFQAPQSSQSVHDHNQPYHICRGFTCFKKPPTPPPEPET
In the case of `COc1ccc(-c2cc(=O)c3cc(OC)c(OC)cc3[nH]2)cc1`, the inhibition – broadly, the drop in the measured response relative to a control, in per cent – was 3.81%.

Consider `Cc1ccc(/C=C(\NC(=O)c2ccccc2)C(=O)NCC2CCCO2)o1` (stereo not given), for which the inhibition was 6.08%.

Turning to `O=C(COc1ccc(C(=O)c2ccccc2)cc1)NC1CCCCCC1`, the inhibition is -8.94%.

As for `NC(N)=Nc1nc2ccc(Cl)cc2c(=O)[nH]1`, the inhibition is 11.5%.

In the case of `COc1ccc(NC(=O)/C=C/c2ccc(OC(F)F)cc2)cn1`, the inhibition was 9.9%.

Turning to `COc1ccc(N2CCN(C(=O)CN3C(=O)NC(c4ccc(OC)cc4)(c4ccc(OC)cc4)C3=O)CC2)cc1`, the inhibition is 6.64%.

Take `Cc1cc(=O)n(CC=C(Cl)Cl)c2ccccc12`: the inhibition is -7.91%.

With `NC(=S)N/N=C/c1ccccc1`, the inhibition is 13%.

With `NC(=S)NN=C1c2ccccc2-c2ccccc21`, the inhibition is 7.35%.

On to `CC(=O)Nc1ccc(NC(=O)CS(=O)(=O)c2cn(CC(=O)N3CCCC3)c3ccccc23)cc1`, for which the inhibition was 14%.

`Cc1ccc(-n2nc(C)c(NC(=O)CCl)c2C)cc1`: the inhibition was 9.64%.

Regarding `CC(C)CCNC(=O)c1cccc(S(=O)(=O)N2CCc3ccccc32)c1`, the inhibition is 11.5%.

Take `COC(=O)c1c(NC(=O)COC(=O)c2ccccn2)sc(C)c1C`: the inhibition was 11.7%.

In the case of `COc1cc(-c2nnc(SCc3cc(=O)oc4cc(C)ccc34)o2)cc(OC)c1OC`, the inhibition was 0.12%.

For the compound `COc1cc(-c2nnc(SCc3ccccc3Cl)o2)cc(OC)c1OC`, the inhibition was 4.19%.

`COc1ccccc1-c1nc2c(c(SCC(=O)N3CCCCC3)n1)Cc1c(CO)cnc(C)c1O2`: the inhibition is 4.68%.

In the case of `Cc1sc2ncn(CC(=O)NCc3ccccn3)c(=O)c2c1S(=O)(=O)N1CCOCC1`, the inhibition was -0.92%.

Take `Nn1c(SCC(=O)N2CCCCCC2)nnc1-c1ccncc1`: the inhibition was 2.98%.

Take `Cc1ccc([C@@H]2CC=C(C(=O)O)[C@H](c3ccc(Cl)cc3)N2S(=O)(=O)c2ccc(C)cc2)cc1`: the inhibition was 21.6%.

Turning to `Cc1ccc(S(=O)(=O)N2[C@@H](c3ccccc3)C(C(=O)O)=CC[C@H]2c2ccc(Cl)cc2)cc1`, the inhibition is 17.2%.

For `Cc1ccc(C(=O)COC(=O)CNC(=O)CNC(=O)c2ccc(C)cc2)cc1`, the inhibition is 10.1%.

As to `COc1cc(NC(=O)c2cc([N+](=O)[O-])ccc2NC(=O)CN2CCN(c3ccccn3)CC2)cc(OC)c1`, the inhibition is 2.42%.

With `Cc1ccc(NC(=O)NCCN2CCCCC2)cc1`, the inhibition was 12.7%.

For `Cc1cc(C)c(S(=O)(=O)NCCn2c(C)cc3ccccc32)c(C)c1`, the inhibition is 3.6%.

Take `NS(=O)(=O)c1ccc(-c2ccc(/C=C3\C(=O)Nc4ccccc43)o2)cc1`: the inhibition is 3.06%.

As to `NS(=O)(=O)c1ccc(-c2ccc(/C=C3\NC(=S)NC3=O)o2)cc1`, the inhibition was 34.2%.

Consider `COc1ccccc1/C=C/C(=O)N1CCCC1`, for which the inhibition was 16.6%.

Turning to `Cn1cc([N+](=O)[O-])c(C(=O)NC2CCCCCCC2)n1`, the inhibition was 11.7%.

Turning to `O=S(=O)(Nc1ccc(N2CCOCC2)cc1)c1ccc(Cl)s1`, the inhibition is 36.6%.

In the case of `CCOc1cc(N2CCOCC2)c(OCC)cc1NS(=O)(=O)c1cc(NC(C)=O)ccc1OC`, the inhibition was 9.72%.

Take `CCOc1cc(N2CCOCC2)c(OCC)cc1NC(=O)C(C)C`: the inhibition is 5.9%.

With `CCOc1cc(N2CCOCC2)c(OCC)cc1NC(C)C(=O)N1CCN(CC)CC1` (stereo not given), the inhibition was 4.25%.

In the case of `COc1ccccc1CNC(=O)C(CC(C)C)NC(=O)C1CCC(C)CC1` (stereo not given), the inhibition was 12.9%.

On to `COc1ccc(/C=N/NC(=O)Cc2csc(Nc3cccc(C(F)(F)F)c3)n2)c(OC)c1`, for which the inhibition is 4.64%.

Consider `O=C(O)C1Nc2c(C(=O)N3CCOCC3)cccc2C2C=CCC12` (stereo not given), for which the inhibition is 34.2%.

As for `CCOC(=O)C1Nc2c(F)cc(C)cc2C2C=CCC12` (stereo not given), the inhibition is 26%.

With `O=C(O)C1Nc2c(C(F)(F)F)ccc(Cl)c2C2C=CCC12` (stereo not given), the inhibition was 17.1%.

Take `CCOC(=O)C1Nc2ccc(Br)cc2C2C=CCC12` (stereo not given): the inhibition is 7%.

Take `CCNc1ccc(C(=O)OCC)cc1NC(=O)c1cccc(S(=O)(=O)N(C)c2ccccc2)c1`: the inhibition is -1.52%.

In the case of `CC1CN(CCOCCSc2ccccc2)CC(C)O1` (stereo not given), the inhibition was -2.63%.

On to `COC(=O)CNc1cc(S(=O)(=O)N2CCCCC2)ccc1Oc1cccc(C)c1`, for which the inhibition was 5.08%.

On to `COc1ccc(Cn2c(-c3ccc(OC)cc3)nc3c(c(=O)c4ccccc4n3C)c2=O)cc1`, for which the inhibition is 4.69%.

Regarding `Cc1csc2c(NCCCN3CCOCC3)ncnc12`, the inhibition was 5.93%.

`c1ccc2c(NCCCN3CCOCC3)c3ccccc3nc2c1`: the inhibition was 3.76%.

Turning to `COc1ccc(/C=N/n2c(COc3ccccc3)n[nH]c2=S)cc1OC`, the inhibition was 32.6%.

Consider `O=c1c2ccccc2nc(COc2ccccc2)n1/N=C/c1ccc(O)cc1O`, for which the inhibition is 5.35%.

On to `CCCc1nc2ccccc2c(=O)n1/N=C/c1ccccc1O`, for which the inhibition is -9.27%.

For the compound `CCCc1nc2ccccc2c(=O)n1/N=C/c1ccc(O)cc1`, the inhibition is 6.26%.

With `O=C(O)COc1ccc(/C=N/n2c(COc3ccccc3)nc3ccccc3c2=O)cc1`, the inhibition is 1.95%.

As to `CCOc1cc(/C=N/n2c(COc3ccccc3)n[nH]c2=S)ccc1O`, the inhibition is 19.9%.

Regarding `O=C1COc2ccc(C(=O)COC(=O)c3cc(S(=O)(=O)NCc4ccccc4)ccc3O)cc2N1`, the inhibition is 13%.

Turning to `Cc1cc(Cl)ccc1NC(=O)CN1C(=O)NC2(CCCc3ccccc32)C1=O` (stereo not given), the inhibition was 25.2%.

Turning to `CCOC(=O)CN1C(=O)SC(CC(=O)Nc2nccs2)C1=O` (stereo not given), the inhibition was 2.87%.

As for `O=C(COC(=O)Cc1ccccc1F)NNC(=O)c1ccc([N+](=O)[O-])cc1`, the inhibition was 22.7%.

Turning to `FC(F)Oc1ccc(-n2cc(-c3ccccc3)[n+]3c2CCCCC3)cc1`, the inhibition is 10.7%.

As for `COc1ccccc1NC(=S)N1CCN(c2cccc(C)c2C)CC1`, the inhibition is -4.85%.

Turning to `COc1ccccc1NS(=O)(=O)c1ccc(O)cc1`, the inhibition is 7.04%.

Consider `O=C(O)CN1C(=O)S/C(=C\c2cccnc2)C1=O`, for which the inhibition is 16.2%.

Consider `O=C(CCc1nnc(-c2ccsc2)o1)NCc1ccccc1OC(F)(F)F`, for which the inhibition was 3.5%.

As to `CN(C)S(=O)(=O)c1ccc(NC(=O)c2ccccn2)cc1`, the inhibition is -5.42%.

For the compound `O=C(NCc1ccco1)C1CC(=O)N(c2ccc(Cl)cc2)C1` (stereo not given), the inhibition is -4.21%.

Turning to `O=C(NCc1ccco1)C1CC(=O)N(c2ccc(F)cc2)C1` (stereo not given), the inhibition is 9.04%.

Regarding `[O-][n+]1ccccc1SCc1ccccc1`, the inhibition was 10.4%.

Take `[O-][n+]1ccccc1/C=C/c1ccccc1`: the inhibition was 7.12%.

As for `COc1ccc(NC(=O)C2CCN(S(=O)(=O)c3cccc4nonc34)CC2)c(OC)c1`, the inhibition is 10.9%.

With `CC1CCN(CCCCOc2ccc([N+](=O)[O-])cc2)CC1`, the inhibition was 20.7%.

On to `O=C(CN1CCCN(Cc2ccc(F)cc2)S1(=O)=O)NC1CCCC1`, for which the inhibition was 1.85%.

In the case of `O=C(Nc1ccc(Cl)cc1)NC1CCCCC1`, the inhibition was 0.423%.

Consider `Cc1ccc(NC(=O)NC2CCCCCCC2)cc1`, for which the inhibition was 3.82%.

On to `O=C(c1ccc2c(c1)OCO2)N1CCC2(CC1)Oc1ccc(Cl)cc1C(=O)C21CC(c2cccnc2)=NO1` (stereo not given), for which the inhibition was 6.56%.

For `O=C(CCn1c(=O)oc2cc(Cl)ccc21)Nc1ccc(N2CCOCC2)cc1`, the inhibition is 12.7%.

In the case of `O=C(CCn1c(=O)oc2ccccc21)Nc1cccc(Cl)c1`, the inhibition was 6.5%.

Regarding `CCCCN(C(=O)c1ccc(S(=O)(=O)N2CCCC2)cc1)C1CCS(=O)(=O)C1` (stereo not given), the inhibition is 2.38%.

Take `O=C(COc1ccc(Br)cc1)NNC(=S)NCc1ccccc1`: the inhibition was 15%.

As to `O=S1c2ccccc2Nc2ccccc21`, the inhibition was 8.27%.

In the case of `COC(=O)/C(C#N)=C1/C=Cc2ccccc2N1`, the inhibition was 9.95%.

In the case of `OC[C@H]1OC(O)[C@@H](O)[C@@H](O)[C@@H]1O` (stereo not given in full), the inhibition was 12.2%.

In the case of `O=C(Cn1nc(C(=O)O)c2ccccc2c1=O)NC12CC3CC(CC(C3)C1)C2`, the inhibition was 3.68%.

As to `O=C(CSc1ccccc1C(=O)O)NC12CC3CC(CC(C3)C1)C2`, the inhibition is 7.17%.

Turning to `N#Cc1ccsc1NC(=O)CN1CCN(S(=O)(=O)c2ccc3ccccc3c2)CC1`, the inhibition is -5.22%.

For `O=C(CCc1c[nH]c2ccccc12)NC(Cc1c[nH]c2ccccc12)C(=O)O` (stereo not given), the inhibition is 11.4%.

In the case of `NNC(=O)c1ccccc1CO`, the inhibition was 3.38%.

With `CNC(=O)c1ccccc1Sc1ccccc1CO`, the inhibition is 10.3%.

On to `O=[N+]([O-])c1cccc(/C=N/N2CCN(c3ccccn3)CC2)c1`, for which the inhibition was 15.9%.

`COc1ccccc1CNC(=O)c1ccccc1C(=O)NC(CC(C)C)C(=O)NCc1ccccc1OC` (stereo not given): the inhibition is 14%.

As to `CCCCNC(=O)CCCCn1c(=S)[nH]c2c([nH]c3ccc(OC)cc32)c1=O`, the inhibition was 9.54%.

Consider `CCCNC(=O)CCCCn1c(=S)[nH]c2c([nH]c3ccc(OC)cc32)c1=O`, for which the inhibition is 10.7%.

In the case of `COc1ccc2[nH]c3c(=O)n(CCCCCC(=O)NCCC(C)C)c(=S)[nH]c3c2c1`, the inhibition is 5.88%.

Regarding `COc1ccc2[nH]c3c(=O)n(CCCCC(=O)NCCC(C)C)c(=S)[nH]c3c2c1`, the inhibition was 9.9%.

As to `CCc1nc2oc3ccccc3c(=O)c2c(=O)n1Cc1ccccc1`, the inhibition was 2.01%.

Turning to `Cn1ccnc1SCC(=O)c1cccc(Br)c1`, the inhibition is 23.2%.

As to `Cc1cc(C)c(NC(=O)COC(=O)CSc2ccc(Br)cc2C)c(C)c1`, the inhibition is -2.91%.

Turning to `O=C(O)c1ccc(O)c(O)c1`, the inhibition was 8.73%.

Take `CC(=O)c1ccc(O)c(CO)c1`: the inhibition was 8.31%.

With `O=C(CSc1nnc(Cn2c(=O)sc3ccccc32)n1-c1ccccc1)N1CCCCCC1`, the inhibition was 2.86%.
